The list is not random: actives were taken first. Their share in the collection is about 2.9%.
DAGLB inhibitor: diacylglycerol lipase beta (human) inhibition. Q8NCG7. HEK293T DAGLB membrane lysate, EnzChek fluorogenic substrate. inhibition, % at 5.17 µM. 340,000 compounds, 0.059% hits. AID 504411; in the data active = inhibition above about 34%;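 note: 0% = enzyme with vehicle and 100% = wells lacking enzyme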
Myeloid diff MLP: myeloid differentiation induction. ER-HoxA9 myeloid progenitors, lysozyme-GFP differentiation, flow cytometry. 360,000 compounds, 1% hits. calls only at 10 µM;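 active = normalized GFP-positive differentiation at or above the plate's own cutoff, the solvent-only control mean plus 3 SD; inconclusive = no clear call, values can overlap the other calls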;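 note: cells exposed to compound for four days before flow analysis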
ABHD5 PLIN5 PPI: inhibitors of human ABHD5-perilipin-5 interaction. inhibition, % at 4 µM. Split G. princeps luciferase complementation, luminescence, 4 h. AID 602281. 360,000 compounds, 0.78% hits;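 active = inhibition above the mean inhibition across every tested compound plus 3 SD, cut at about 22% in these data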;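 note: 0% = DMSO only wells and the 100% control is not disclosed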
Target sequence (Q00G26 whole entry, looked up): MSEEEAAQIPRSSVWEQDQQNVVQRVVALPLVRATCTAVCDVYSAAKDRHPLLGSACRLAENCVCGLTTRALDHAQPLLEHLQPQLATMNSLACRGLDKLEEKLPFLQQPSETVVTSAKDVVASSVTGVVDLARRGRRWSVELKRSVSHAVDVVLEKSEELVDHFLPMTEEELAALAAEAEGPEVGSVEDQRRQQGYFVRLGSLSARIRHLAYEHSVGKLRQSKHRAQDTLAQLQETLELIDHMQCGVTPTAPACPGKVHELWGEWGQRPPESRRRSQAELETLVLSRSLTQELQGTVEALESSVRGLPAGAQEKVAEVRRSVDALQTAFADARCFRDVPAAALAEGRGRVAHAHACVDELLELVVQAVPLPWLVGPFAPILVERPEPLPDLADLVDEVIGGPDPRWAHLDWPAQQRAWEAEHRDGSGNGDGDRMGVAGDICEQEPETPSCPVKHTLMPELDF
Target sequence (Q8WTS1 whole entry, looked up): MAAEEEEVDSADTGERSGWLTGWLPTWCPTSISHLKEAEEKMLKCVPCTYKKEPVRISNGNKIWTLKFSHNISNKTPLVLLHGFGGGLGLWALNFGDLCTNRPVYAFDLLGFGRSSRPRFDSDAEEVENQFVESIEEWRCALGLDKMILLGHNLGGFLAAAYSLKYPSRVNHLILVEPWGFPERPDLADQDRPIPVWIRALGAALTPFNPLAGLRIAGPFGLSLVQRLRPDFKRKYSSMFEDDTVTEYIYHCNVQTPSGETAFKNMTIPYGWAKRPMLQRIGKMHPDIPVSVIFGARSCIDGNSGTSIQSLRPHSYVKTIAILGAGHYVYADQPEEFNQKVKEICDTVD
HGIII-sPLA2 inh: Inhibits HGIII-sPLA2 liposome hydrolysis, primary screen; Q9NZ20; QFRET BODIPY PC-A2 liposome hydrolysis, fluorescence; inhibition, % at 12.2 µM; 370,000 compounds, 0.56% hits; AID 743126;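 active = inhibition above mean plus 3 SD of compounds lying within the high and low control bounds, cut at about 19% in these data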;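 note: 0% = median of test compound wells and 100% = no enzyme DMSO wells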
H9c2 protect: modulators protecting cardiomyocytes from myocardial damage. 360,000 compounds, 0.63% hits. protection from H2O2 cell death, % at 20 µM. H9c2 cardiomyocytes, H2O2 injury protection, ATPLite, 2 h. AID 588492;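 active = compounds giving at least 50% protection of heart cells from peroxide-induced death in the single-dose screen, raw or plate-pattern-corrected value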;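 note: 0% = DMSO wells with peroxide and 100% = DMSO wells without peroxide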
Rtt109 Vps75: inhibitors of Candida albicans Rtt109/Vps75 histone acetyltransferase. Q5AAJ8. purified Rtt109/Vps75, ThioGlo CoA-SH fluorescence, 4 h. inhibition, % at 34.9 µM. 330,000 compounds, 0.16% hits. AID 540336;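 active = inhibition of at least 50% in every replicate; inconclusive = best replicate reaches 50% inhibition but some replicates fall short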
* marks the source's active call; other numbers are inactive results; i = inactive; u = inconclusive; x = no result given; + = active, no number.

SMILES | DAGLB inhibitor | Myeloid diff MLP | ABHD5 PLIN5 PPI | HGIII-sPLA2 inh | H9c2 protect | Rtt109 Vps75
CCCNC(=O)c1ccc2c(=O)c(O)c(-c3ccc(F)cc3)[nH]c2c1 | 6 | i | 4 | x | 57* | -20
C[C@@H]1CCC(=O)N(CC[C@H](Sc2ccc(Br)cc2)c2ccccc2)CC1 | -16 | i | -3 | -13 | -6 | 4
Cc1c(O)ccc(/C(Cc2ccc3ccccc3n2)=N\N)c1O | 1 | + | -4 | -17 | 63* | -8
Cn1c(Cn2cnc([N+](=O)[O-])n2)nnc1SCC(=O)Nc1ccc(Br)cc1 | 1 | i | -1 | -3 | 0 | -1
O=C(CNC(=O)C(c1ccccc1)c1ccccc1)N/N=C/c1ccc(O)cc1O | -1 | i | 1 | -30 | 56* | -10
Cc1ccnc(SCc2cc(=O)c(OC(=O)c3ccc([N+](=O)[O-])cc3)co2)n1 | x | x | x | 16 | x | x
O=C(/C=C/Nc1ccc([N+](=O)[O-])cc1Br)c1cccc2ccccc12 | 0 | i | -2 | 7 | -20 | 51*
N=C1/C(=C\c2ccc(SCc3ccco3)o2)C(=O)N=C2SC=NN12 | 7 | i | 1 | -9 | -7 | -11
Oc1ccc(/C=N/N=C(c2ccccc2)c2ccccc2)c(O)c1O | 12 | i | -10 | 15 | 85* | 5
CCOc1ccc(S(=O)(=O)n2cc(F)c(=O)[nH]c2=O)cc1 | x | + | -4 | -5 | -4 | -3
O=[N+]([O-])c1cccc(-c2noc(-c3ccco3)n2)c1 | -6 | i | -1 | 1 | 2 | 4
COc1ccc2c(c1)[nH]c(=O)c1sc3ccccc3c12 | 0 | i | 10 | x | 6 | 7
O=C1OCC/C1=C\NCCCCCCCCN/C=C1\CCOC1=O | 0 | i | 9 | 16 | -4 | x
Fc1ccc(-c2cn(-c3ccccc3)c3[n+]2CCS3)cc1 | 1 | + | -1 | 16 | -4 | -11
COc1cc(NC(=O)C2=C(N3CCOCC3)/C(=C/c3ccc(Cl)cc3)CC2)cc(OC)c1OC | 3 | i | 9 | -35 | 0 | 17
Cc1ccc(-c2nn(-c3ccccc3)c3[nH]c(=O)c(CNCc4ccccc4)cc23)cc1 | 10 | i | 0 | -29 | 52* | 0
CC(=O)N(C)c1cccc([N+](=O)[O-])c1 | -2 | i | 0 | 2 | 0 | 1
Cc1cccc2c1cnn2C(=O)CCC(=O)NCc1ccc(F)cc1 | -1 | i | -8 | 3 | 12 | -6
CN(CC(=O)Nc1ccccc1Br)C(=O)CNC(=O)c1ccc(Oc2ccccc2)cc1 | -2 | + | 6 | -14 | -10 | 12
CC(NC(=O)COC(=O)Cc1ccccc1[N+](=O)[O-])c1ccccc1 (centres undefined) | -1 | i | 2 | -3 | 18 | -5
CC(=O)N1CCc2cc(S(=O)(=O)CCC(=O)Nc3ccccc3F)ccc21 | -3 | + | -5 | 3 | 0 | 2
Nc1cnccc1Oc1cccc(C(F)(F)F)c1 | -1 | i | -2 | 6 | -3 | -11
CC[C@]12c3[nH]c4cc(CCC(=O)N(C)C)ccc4c3CCN1C(=O)[C@@H](CC(=O)NCCc1ccccn1)C[C@@H]2C(=O)N1CCN(C(=O)c2ccco2)CC1 | 2 | + | 5 | 3 | -9 | -5
CCOC(=O)COc1ccc2c3c(c(=O)oc2c1)CCCC3 | 4 | i | 5 | -5 | 55* | -11
CCOC(=O)c1c(CN2CCN(C)CC2)n(-c2ccccc2)c2cc(Br)c(O)cc12 | 1 | i | 15 | -65 | -18 | 3
SMILES | DAGLB inhibitor | Myeloid diff MLP | ABHD5 PLIN5 PPI | HGIII-sPLA2 inh | H9c2 protect | Rtt109 Vps75
Cc1cc(C)c(C#N)c(SCCS(=O)(=O)Cc2ccc(Cl)cc2)n1 | -3 | i | 0 | -3 | -3 | -1
CCOCC(O)CNc1ccccc1 (centres undefined) | 0 | i | -7 | 4 | 2 | -10
Cc1cc(-c2ccc(N3CCOCC3)cc2)nc2ccccc12 | 1 | + | -4 | -5 | -20 | -5
Cc1c(C(=O)Nc2ccc(F)cc2)cn2c(nc3ccccc32)c1C#N | 4 | i | -2 | 0 | 9 | -16
COc1cccc(/C=N/NC(=S)Nc2cccc(S(=O)(=O)N(C)C)c2)c1 | -1 | i | -7 | 7 | 8 | 5
O=C(Nc1nccs1)c1cn(-c2ccccc2)nc1-c1ccncc1 | -2 | + | -3 | -5 | 19 | -3
CC(/C=C(\NC(=O)c1ccccc1)C(=O)N=Nc1c(O)[nH]c2ccc(C)cc12)=C\c1ccccc1 | 23 | i | 9 | -3 | 62* | -2
CC(C)CC(=O)NC(=S)Nc1ccc(S(=O)(=O)NC(C)(C)C)cc1 | 0 | i | 4 | -5 | -18 | 55*
CCOc1cc(CNCc2cc(OC)cc(OC)c2)ccc1OC | 4 | i | 6 | -6 | -10 | 9
Cc1cc2c(SCC(=O)Nc3cccc(O)c3)ncnc2s1 | 10 | + | -2 | -3 | -2 | 7
O=C(/C=C/c1cccc([N+](=O)[O-])c1)Nc1cccc(NC(=O)c2ccco2)c1 | 0 | i | 12 | -23 | 34 | 8
COc1ccc(C(=O)C(CN2CCOCC2)c2ccccc2)cc1 (centres undefined) | 7 | u | 19 | 1 | -3 | -4
C[C@@H]1CN([C@@H](C)CO)C(=O)CCCn2nncc2CO[C@H]1CN(C)C(=O)Nc1ccccc1C(F)(F)F | -1 | i | -6 | 4 | 8 | x
O=C1N=c2ccccc2=C1c1sc(Nc2cccc(O)c2)nc1O | 2 | u | 3 | -22 | 54* | 4
N/C(=N/OC(=O)c1ccccc1Cl)c1ncc([N+](=O)[O-])s1 | 2 | + | -2 | 5 | -13 | 1
O=S(=O)(Cc1ccccc1)C(CCCc1ccccc1)S(=O)(=O)Cc1ccccc1 | -14 | + | -8 | -11 | -3 | 4
COc1ccc(C(=O)C(CCCCC(CN(C)C)C(=O)c2ccc(OC)cc2)CN(C)C)cc1 (centres undefined) | 1 | i | 3 | -13 | 7 | -6
Cc1cc(NC(=O)c2ccco2)ncc1NC(=O)Cc1ccccc1 | 4 | i | -4 | 4 | 7 | 3
COc1ccc(S(=O)(=O)Nc2c(C)n(C)n(-c3ccccc3)c2=O)cc1Br | 0 | i | -3 | -5 | 3 | x
CC/C(C)=N/NC(=O)c1[nH]c2ccc(C)cc2c1-c1ccccc1 | -13 | + | -16 | 0 | 14 | 2
CC(C)N1CC2=C(C1=O)C(c1ccc(O)cc1)NC(=O)N2C (centres undefined) | 1 | i | 4 | 5 | 2 | 2
COC(=O)C1=C(C)N(CCc2ccccc2)C(=O)/C1=C\c1ccco1 | -2 | i | 14 | 0 | 3 | 4

Screening results deposited in PubChem by several laboratories.
